The values below come from publication PMC6522510 (Nature Communications, 2019).

Settings in all cases: 72 h, relative to cycloheximide control, log10 luminescence
For test [1], the system named is CHRF288-11.
Test [2] deals with CMK.
Test [3] concerns CMS.
The test system of test [4] is M07e.
The test system of test [5] is ML-2.
Test [6] has as its system MOLM-13.
Test [7] has as its system MV4-11.
Test [8] relates to U937.

For the molecule `C[C@]12CC[C@@H]3c4ccc(OC(=O)N(CCCl)CCCl)cc4CC[C@H]3[C@@H]1CC[C@@H]2OP(=O)(O)O` [SJ000518944-1, ES[…] SODIUM], the CHRF288-11 %inh in test [1] was 1.087%. Besides, the CMK %inh in test [2] was -3.517%. Moreover, in test [3], the CMS %inh was -0.5738%. For the same molecule, the M07e %inh in test [4] is 1.122%. The molecule also registered an ML-2 %inh in test [5] of 0.1396%. The MOLM-13 %inh in test [6] was determined as 1.341%. Also, in test [7], the MV4-11 %inh was 2.919%. Further, in test [8], the U937 %inh is -1.233%.
